# Screening results (PubChem)
# The list is not random: actives were taken first. Their share in the collection is about 21%.
# CHX counter: affects cycloheximide protein synthesis inhibition readout, counter-screen | cell reporter, cycloheximide protein synthesis inhibition counterscreen | max response, % | 300,000 tested, 12% active; in the data active = max response mostly above about 13%, no sharp cut-off; inactive = mostly below about 14%; also: read at 38.3 µM for the half of the compounds with a filed dose; 0% is about no effect
# Shiga inhibitor: Shiga toxin inhibition; inhibition, % at 38.7 µM; 290,000 tested, 9.2% active; Vero cells, Shiga toxin protein synthesis inhibition reporter; in the data active = inhibition mostly above about 28%, no sharp cut-off; inactive = mostly below about 43%; also: 0% is about no effect
# Pf growth 96h: P. falciparum growth inhibition at 96 hours | P. falciparum luciferase reporter growth, 96 h | Potency, µM (top dose mostly 28.7 µM), without a hit: top-dose activity change, negative = inhibition, most hits filed as inhibitors | 320,000 tested, 6.9% active | AID 504834; also: potency is read from the fitted curve at half-maximal effect; % is scaled to controls: 0 for no effect and ±100 for the full control effect
#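 Two parasite generations (96 h, 37 C, 5% CO2) of compound exposure in infected erythrocytes (0.05% parasitemia, 2% hematocrit). Luciferase-reporter P. falciparum; decreased luminescence indicates inhibited growth, aimed at apicoplast-acting delayed death.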
# Giardia FBPA inh: blocks Giardia fructose-bisphosphate aldolase activity | 290,000 tested, 0.71% active | purified Giardia FBPA | Potency, µM (top dose mostly 59.6 µM), without a hit: top-dose activity, negative = inhibition, most hits filed as inhibitors; also: potency is read from the fitted curve at half-maximal effect; % is scaled to controls: 0 for no effect and ±100 for the full control effect; nearly all actives have a fitted effect of over 55% in size
# Target sequence (A8B2U2 whole entry, looked up): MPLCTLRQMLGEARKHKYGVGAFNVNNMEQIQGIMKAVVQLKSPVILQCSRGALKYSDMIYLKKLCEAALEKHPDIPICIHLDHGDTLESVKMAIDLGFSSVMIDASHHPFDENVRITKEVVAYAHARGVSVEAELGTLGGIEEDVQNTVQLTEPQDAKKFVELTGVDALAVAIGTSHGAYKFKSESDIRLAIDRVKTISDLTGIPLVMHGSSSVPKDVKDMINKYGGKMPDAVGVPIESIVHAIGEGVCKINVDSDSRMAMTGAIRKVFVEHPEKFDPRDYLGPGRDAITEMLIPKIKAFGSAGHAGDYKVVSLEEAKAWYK
#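 Giardia FBPA (40 nM reagent) was preincubated 10 min at RT with compound (up to 57.5 uM final), then substrate plus GAPDH/TPI/NAD/arsenate coupling system with diaphorase/resazurin was added; resorufin fluorescence (525/598 nm) was read after 20 min.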
# NS1 inh: blocks influenza NS1 protein function | Potency, µM (titrated, usually from 46.1 µM), for inactives: at the top dose activity, positive = more growth | 270,000 tested, 0.4% active | AID 2326; calls by dose curve; also: potency is read from the fitted curve at half-maximal effect; actives are rising curves; nearly all actives have a fitted effect of over 50% in size
#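 Read-out: OD600 growth recovery of NS1-expressing budding yeast. Cells grown overnight at 30C in -URA glucose medium, washed, resuspended and diluted 1:100 in 2% galactose assay medium, pH 6.0. Same strain lacking NS1 served as positive control.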
# Pf growth 48h: P. falciparum growth inhibition at 48 hours (one generation). AID 504832. P. falciparum luciferase growth in erythrocytes, 48 h. 310,000 tested, 5.9% active. Potency, µM (top dose mostly 28.7 µM), for inactives: top-dose activity change, negative = inhibition, hits mostly inhibitors; also: potency is read from the fitted curve at half-maximal effect; % is scaled to controls: 0 for no effect and ±100 for the full control effect
#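 Firefly luciferase activity from engineered P. falciparum reports growth; inhibitors lower the luminescent signal. Cultures contained 2% hematocrit erythrocytes at 0.1% final parasitemia.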
# Starred values were filed as active, the others as inactive; ? = inconclusive; . = no result given; [ ] = remark or other dose. Unless noted, calls follow the shape of the dose curve; as a rule, active = well fitted curve in the direction sought with a large enough effect; inconclusive = small, poorly fitted or top-dose-only effect, or another doubt; inactive = no such curve, though single readings can be large; an effect the other way counts as inactive or inconclusive.
SMILES,CHX counter,Shiga inhibitor,Pf growth 96h,Giardia FBPA inh,NS1 inh,Pf growth 48h
Cc1ccc(N=C2NC(=O)/C(=C\c3ccco3)S2)cc1,28.3*,45.9*,?,1.6%,-7.3%,?
O=C(Cc1cccc(C(F)(F)F)c1)N1CCN(CC(=O)N2CCCC2)CC1,.,.,?,.,.,13.1µM*
Cc1cccc(NC(=O)C2CCN(C(=O)c3ccc(Cl)cc3)CC2)n1,.,.,6.9%,.,.,?
CCOC(=O)c1ccc(NC(=S)N2CCCC2c2ccc(OC)c(OC)c2)cc1 (configuration not stated),-2.5,2.9,?,-4.3%,.,?
COC(=O)c1cccc(NC(=O)C2COc3ccccc3O2)c1 (configuration not stated),32.9*,66.0*,.,0.5%,-20.7%,146.8%
Cc1cccc(Cc2cnc(NC(=O)c3ccc(C)o3)s2)c1,34.7*,71.0*,-32.3%,-3.5%,-77.8%,.
COc1cc(OC)c(C(=O)O/N=C(\N)c2ccccn2)cc1OC,14.4*,78.4*,1.0%,9.3%,-2.5%,-23.1%
CSc1ccc(C(=O)C2CCCN(C(=O)c3nonc3C)C2)cc1 (configuration not stated),11.3,12.2,28.6%,1.5%,0.0%,14.7µM*
Cc1ccc(C(=O)NCc2ccco2)cc1S(=O)(=O)N1CCCCC1,2.8,-8.7,2.33µM*,-3.9%,5.1%,?
Cc1cccc(C(=O)OCC(=O)Nc2nccs2)c1,19.3*,36.2,109.0%,1.9%,-3.7%,29.4%
COC(=O)c1ccc(NC(=O)C(=O)N2CCN(C(=S)Nc3ccc(C)cc3)CC2)cc1,-1.3,-8.1,0.37µM*,1.1%,19.8%,-18.9%
Cc1cc(C(=O)C(C)OC(=O)c2cnccn2)c(C)n1-c1ccccc1 (configuration not stated),.,.,93.8%,.,.,51.9%
O=C1c2cccc(Sc3ccccc3)c2C(=O)c2c(Sc3ccccc3)cccc21,8.6,30.7,?,?,5.3%,13.1µM*
COc1cccc(NC(=O)CN(C)C(=O)c2cc3c(s2)CCCCC3)c1,.,.,-2.0%,.,.,-2.3%
COc1c(C)cc(C(=O)C2CCCN(Cc3cccc(C)n3)C2)cc1C (configuration not stated),-3.7,-15.8,-21.3%,1.9%,2.6%,?
CN(C)c1cccc(C(=O)OCC(=O)Nc2ccccc2-c2ccccc2)c1,-3.4,6.4,?,-3.9%,-0.7%,?
O=C(CN1CCc2ccccc2C1)Nc1ccccc1Cl,-1.3,-11.9,?,-13.3%,-14.1%,-8.5%
CCOC(=O)N1CCN(C(=O)CNC2CCCCCCC2)CC1,-1.0,-8.9,15.6%,?,.,-19.5%
O=S1(=O)N=C(Nc2ccc(N3CCOCC3)c(Cl)c2)c2ccccc21,48.0*,85.3*,-4.1%,-5.7%,.,59.0%
COc1ccc(S(=O)(=O)N2CCN(c3nc(-c4cccnc4)nc4ccccc34)CC2)cc1,.,.,2.08µM*,.,.,2.94µM*
O=C(CN1C(=O)/C(=C/c2ccc(F)cc2)SC1=S)N1CCN(CCc2ccccn2)CC1,-0.9,-12.8,14.7µM*,.,4.6%,8.2%
COc1ccc(C(=O)C2CCCN(Cc3ccon3)C2)cc1OC (configuration not stated),57.4*,47.3,?,0.6%,-0.2%,1.0%
Cc1ccccc1NC(=S)Nc1ccccc1,-3.9,.,18.1%,-7.7%,-0.6%,4.7%
Cc1ccc(-c2nc(CS(=O)CC(=O)NC(C)CCc3ccccc3)c(C)o2)cc1 (configuration not stated),5.6,-7.9,15.4%,.,-24.9%,2.3%
CC(Oc1ccccc1)C(=O)N1CCC2(CC1)CC(=O)c1ccccc1O2 (configuration not stated),.,.,?,.,.,-11.4%
SMILES,CHX counter,Shiga inhibitor,Pf growth 96h,Giardia FBPA inh,NS1 inh,Pf growth 48h
CCN(C(=O)COn1nnc2ccc(S(=O)(=O)N(C)C)cc21)C1CCS(=O)(=O)C1 (configuration not stated),.,.,-29.7%,.,.,-19.2%
CN(C)C(=O)Cn1cnc2c(cnn2-c2ccc(F)cc2)c1=O,-3.8,-12.0,42.1%,8.8%,-3.1%,45.7%
Cc1cc(F)ccc1S(=O)(=O)N1CCCOC1CNC(=O)C(=O)NCCc1c[nH]c2ccccc12 (configuration not stated),-3.7,-9.4,9.28µM*,1.2%,-5.9%,?
CC(NC(=O)CSc1nc2sc3c(c2c(=O)n1-c1ccccc1)CCCC3)c1ccccc1 (configuration not stated),-1.0,-3.9,-24.7%,2.8%,11.2%,11.7µM*
C=CCC(C#N)(c1ccc(OC)c(OC)c1)c1cnccn1 (configuration not stated),.,.,?,.,.,13.1µM*
COc1cc2ncnc(Nc3ccc(F)c(Cl)c3)c2cc1OCCCN1CCOCC1,.,.,.,-4.4%,.,0.536µM*
COc1ccc(C)cc1Nc1n[n+](-c2ccccc2)c(-c2cc([N+](=O)[O-])cc(OC)c2O)s1,-1.2,-4.9,-100.0%,-25.2%,11.2%,?
O=C(CSc1nncs1)Nc1ccc2c(c1)OCCO2,58.7*,58.4*,11.6%,-9.2%,-1.3%,.
CCCCN1CSC(=S)N(Cc2ccccc2)C1,.,.,.,.,-33.9%,.
O=C(CSc1nnc(-c2cccnc2)n1CCN1CCCCC1)Nc1cccc(Cl)c1,-2.1,-18.9,?,18.6%,?,-6.5%
Cc1noc(C)c1COc1ccc(C(=O)Nc2cccnc2)cc1,-4.3,-9.0,?,-3.9%,.,0.0%
CCC(=O)N1CCN(c2ccccc2NC(=S)NC(=O)c2ccco2)CC1,-1.8,-1.3,-1.0%,.,12.0%,?
Cc1ccccc1OCC(=O)Nc1nc2ccccc2[nH]1,31.6*,107.7*,-15.5%,?,.,166.2%
O=C1O[C@H](CN2CCOCC2)CN1/N=C\c1ccc([N+](=O)[O-])o1,.,.,?,-5.8%[21.7 µM],.,-17.2%[12.8 µM]
O=C1OC(CN2CCOCC2)CN1N=Cc1ccc([N+](=O)[O-])o1 (configuration not stated),.,.,?,.,.,13.1µM*
CC(C)[C@@H](COc1ccccc1)N1CCN(Cc2ccccc2)CCC1=O,3.0,-1.3,6.57µM*,9.8%,-8.8%,?
O=C(CN1CCc2ccccc2C1)Nc1ccccc1N1CCCCCC1,6.4,-3.7,.,?,-45.5%,13.1µM*
CCOc1ccc(-c2cc(C(=O)N3CCCC3)c3ccccc3n2)cc1,17.0,31.1,-2.7%,.,9.1%,30.3%
COC(=O)C1=C(c2ccc(C(C)=O)cc2)C[C@@H]2CC[C@H]1N2C(=O)NCc1ccco1,.,.,?,.,.,-20.6%
Oc1ccc(/C=N/NC(=S)NC2CC3CCC2C3)cc1 (configuration not stated),16.5*,37.2,?,0.1%,2.1%,?
O=C(CNS(=O)(=O)c1cccs1)NCCc1ccc(Cl)cc1,1.1,-3.8,13.1µM*,3.8%,-4.0%,5.6%
